# An excerpt weighted towards active compounds, which were near 3.9% of everything screened.
# GALK inhibitor: inhibitors of human galactokinase | P51570 | Purified GALK, Kinase-Glo residual ATP luminescence | Potency, µM (titrated, usually from 57.5 µM), hits mostly inhibitors | 270,000 compounds, 0.007% hits
#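 The enzyme phosphorylates galactose (100 uM) using ATP (35 uM); inhibition is detected as higher residual ATP, quantified by bioluminescence after 1 h reaction at room temperature, pH 8.0.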
# D1 ag: human D1 receptor agonism. HEK293 T-REx D1 cells, calcium flux, agonist mode. P21728. activation, % at 2 µM. 360,000 compounds, 1% hits. AID 504660; in the data active = activation above about 30%
#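 Tetracycline-induced HEK293 TREx D1 cells, force-coupled to calcium signalling, were dye-loaded with a no-wash calcium kit. Compound was pin-added after a 10 s baseline. Fluorescence was read kinetically at 1 cycle/s for 180 s, with calcium rises flagged as agonism.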
# D1 PAM: potentiators of human D1 dopamine receptor; potentiation, % at 10 µM; 360,000 compounds, 0.036% hits; AID 504651; HEK293 TREx D1 cells, calcium flux, dopamine EC20 potentiation; in the data active = potentiation above about 30%
# USP2a block: inhibitors of human ubiquitin-specific protease USP2a. USP2 core, Ub-CHOP2 coupled fluorogenic reporter, 485/531. O75604. Potency, µM (series often up to 38.3 µM), most hits filed as inhibitors. 330,000 compounds, 0.01% hits
# Target sequence (O75604 whole entry, looked up): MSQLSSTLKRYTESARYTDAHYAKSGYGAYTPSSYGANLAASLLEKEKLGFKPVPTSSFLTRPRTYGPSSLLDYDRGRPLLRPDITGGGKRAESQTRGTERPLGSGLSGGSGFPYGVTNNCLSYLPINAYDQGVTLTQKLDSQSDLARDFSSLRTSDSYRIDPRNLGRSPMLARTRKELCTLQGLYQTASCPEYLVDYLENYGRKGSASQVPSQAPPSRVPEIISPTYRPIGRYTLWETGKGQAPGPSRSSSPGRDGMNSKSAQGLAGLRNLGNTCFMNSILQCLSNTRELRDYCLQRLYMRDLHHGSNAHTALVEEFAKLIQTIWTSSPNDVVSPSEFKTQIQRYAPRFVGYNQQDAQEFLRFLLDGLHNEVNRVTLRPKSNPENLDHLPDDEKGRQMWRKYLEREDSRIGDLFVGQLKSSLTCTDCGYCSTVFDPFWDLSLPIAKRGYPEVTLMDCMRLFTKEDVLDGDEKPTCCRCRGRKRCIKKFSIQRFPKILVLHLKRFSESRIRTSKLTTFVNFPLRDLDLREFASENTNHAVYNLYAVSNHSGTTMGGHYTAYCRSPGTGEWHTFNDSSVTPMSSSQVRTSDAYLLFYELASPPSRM
#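 USP2 core (10nM final) preincubated 30min RT with compound in 20mM Tris-HCl pH 8.0, 2mM CaCl2, 2mM beta-mercaptoethanol, 0.05% CHAPS; 25nM Ub-CHOP2 plus 25nM reporter substrate added, fluorescence (Ex485/Em531) read after 60min.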
# Eya2 phos inh: Eya2 (human) phosphatase inhibition; O00167; Potency, µM (titrated, usually from 76.9 µM), actives largely listed as inhibitors; 330,000 compounds, 0.006% hits; recombinant Eya2, OMFP fluorescence dephosphorylation (OMFP is methylfluorescein phosphate)
#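 Eya2 (0.2 uM) preincubated 10 min at ambient with compound, then OMFP substrate added at 50 uM; 10 min reaction in 50 mM HEPES pH 7.5, 50 mM NaCl, 5 uM MgCl2, 0.05% BSA, 1 mM DTT. Fluorescence read at Ex 485/Em 525 nm.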
# D1 antag: human D1 dopamine receptor antagonism; P21728; HEK293 TREx D1 cells, calcium flux, dopamine EC80; stronger effect = lower value; activity change, negative = inhibition, % at 10 µM; 360,000 compounds, 3.2% hits; AID 504652; in the data active = activity change below about -30%
#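 Compound effects on dopamine-evoked calcium signalling were measured in tetracycline-induced HEK293 Trex D1 cells. Dopamine at EC80 followed a 180 s compound pre-read, and fluorescence was tracked kinetically for 180 s more.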
# Numbers stand for hits; . = inactive; / = no result shown. Unless noted, calls follow the shape of the dose curve; as a rule, active = well fitted inhibition curve with a large enough effect; inconclusive = small, poorly fitted or top-dose-only effect, or effect the other way; inactive = flat fitted curve, though single readings scatter.
SMILES,GALK inhibitor,D1 ag,D1 PAM,USP2a block,Eya2 phos inh,D1 antag
COc1ccc2[nH]c3c(=O)n(CCCCC(=O)NCCN4CCCC4)c(=S)[nH]c3c2c1,.,.,.,.,.,.
Cc1ccc(-c2nn(-c3ccccc3)cc2/C=C/C(=O)Nc2nccs2)cc1,.,.,.,.,.,-30.9
CCOC(=O)c1c(C)[nH]c(C(=O)OC)c1CCC(=O)OC,.,.,.,.,.,-36
Cc1ccc(CNC(=O)CN2CCN(Cc3ccc(C)cc3)C2=O)cc1,.,.,.,.,.,.
CC(C)CN1C(=O)C(=O)N(CC(=O)NC2CCCc3ccccc32)C1=O (stereo not drawn),.,.,.,.,.,.
CCc1sc(C(=O)N2CCCN(C)CC2)cc1Br,.,.,.,.,.,.
COc1ccc(NC(=O)Cc2noc3ccc(C)cc23)cc1Cl,/,.,.,/,/,-31
N#Cc1c(Cl)nsc1NC(=O)c1ccccc1,.,33.6,.,.,.,-37.5
COC(=O)c1ccc(NC(=O)c2c(-c3ccccc3)c(-c3ccccc3)nn(C)c2=O)cc1,/,.,.,/,/,.
CCC1CCCCN1S(=O)(=O)c1cc(C(=O)Nc2ccc(C)c(F)c2)ccc1F (stereo not drawn),/,.,.,/,/,.
Cc1nn(CCC(=O)N2CCN(c3ccccc3F)CC2)c(C)c1S(=O)(=O)N1CCCC1,/,.,.,/,/,.
Cc1ccc(-c2nn(-c3ccccc3)cc2/C=N/O)cc1,.,58.5,37.9,.,.,.
O=[N+]([O-])c1ccc(CN2CCN(Cc3c[nH]c4ccccc34)CC2)cc1,.,.,.,.,.,-72
Cc1ccc(Cl)cc1-n1ncc2c(Nc3cccc(C)c3C)ncnc21,/,56.9,.,/,/,.
CCOC(=O)c1c(-c2ccccc2)oc2ccc(O)c(CN3CCN(C)CC3)c12,/,.,.,.,.,.
CCCOc1cccc(C(=O)Nc2cc(-c3ccccc3)no2)c1,/,.,.,/,/,.
Cc1cc2oc(=O)c(CC(=O)O)c(C)c2c2occ(-c3ccc(F)cc3)c12,/,.,.,/,/,.
O=C(CCn1c(=O)[nH]c2ccsc2c1=O)N1CCc2ccccc2C1,.,.,.,.,.,.
Cc1nc2ccccc2n1CCc1nc2c3ccccc3nc(SCc3cccc(F)c3)n2n1,/,.,.,/,/,.
CCOCCn1ccc2c(OCC(=O)NCc3ccc(F)cc3)cccc2c1=O,/,.,.,/,/,/
Cc1cc(/C=N/NC(=O)C(O)(c2ccccc2)c2ccccc2)c(C)n1-c1cccc(C(=O)O)c1,.,.,.,.,.,-31
COC(=O)/C(=C\C=C\c1ccccc1)NC(=O)c1ccccc1,.,.,.,.,.,-30.4
Cc1ccccc1NC(=O)CCn1cnc2onc(-c3ccc(F)cc3)c2c1=O,/,.,.,/,/,-45
Cc1nn(-c2ccc(N3CCCC3)nn2)c(C)c1CCC(=O)N1CCN(c2ccccc2F)CC1,/,.,.,/,/,.
Cn1c(Sc2ccc(Br)cc2)c(C=O)c2ccccc21,.,.,.,.,.,-63.3
SMILES,GALK inhibitor,D1 ag,D1 PAM,USP2a block,Eya2 phos inh,D1 antag
COc1ccc(N2CCN(C(=O)c3ccc(Cl)c(S(=O)(=O)N4CCCC4)c3)CC2)cc1,.,.,.,.,.,-34
CCc1ccccc1N(C)C(=O)C1CCCN(c2ncnc3c2nc2n3CCCCC2)C1 (stereo not drawn),/,.,.,/,/,.
CC1(C)Cc2cccc(OCC(=O)NCc3ccccc3F)c2O1,/,.,.,.,.,-35
O=C(Cn1cc2c(n1)CCCCC2)N1CCc2ccccc21,.,.,.,.,.,-75.7
Cc1cccc(NC(=O)CS(=O)(=O)c2nc(-c3ccccc3)cn2-c2cccc(Cl)c2)c1C,/,.,.,/,/,.
CSc1ccc(C(=O)C2CCCN(C(=O)c3cccnc3SC)C2)cc1 (stereo not drawn),.,.,.,.,.,-31.8
CN1CCN(Cc2c(O)ccc3occ(C(=O)c4ccccc4)c23)CC1,.,.,.,.,.,-77.0
O=C(CN1CCC(C(=O)c2ccc(F)cc2)CC1)Nc1ccccc1,.,.,.,.,.,-56
Cc1cc2oc(C(=O)Nc3cccc(-c4nc5ccccc5o4)c3)c(C)c2cc1Cl,/,.,.,/,/,.
CC(C)C(=O)Nc1c(C(=O)N2CCN(c3ncccn3)CC2)oc2ccccc12,.,.,.,.,.,-34
